Among the data in the supplement of paper PMC10681739 are ETS1 binding intensity and RUNX1 binding intensity values, retold here.

Assay [1] concerns the target T1, ETS1 (UniProt P14921).
T1 sequence: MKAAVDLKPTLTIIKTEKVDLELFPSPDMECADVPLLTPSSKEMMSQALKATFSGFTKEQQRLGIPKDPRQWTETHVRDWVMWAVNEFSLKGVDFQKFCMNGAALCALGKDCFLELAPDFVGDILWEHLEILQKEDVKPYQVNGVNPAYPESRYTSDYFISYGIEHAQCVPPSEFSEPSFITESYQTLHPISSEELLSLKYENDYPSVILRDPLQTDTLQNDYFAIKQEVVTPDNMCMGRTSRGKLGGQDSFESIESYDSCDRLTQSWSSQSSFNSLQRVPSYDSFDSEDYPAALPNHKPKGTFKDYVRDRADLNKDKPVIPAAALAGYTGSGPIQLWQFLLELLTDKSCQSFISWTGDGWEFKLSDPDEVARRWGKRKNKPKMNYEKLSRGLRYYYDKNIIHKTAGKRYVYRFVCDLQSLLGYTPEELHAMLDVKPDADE
Kind of assay: ETS1 binding intensity (PBM fluorescence), ETS1 alone (arbitrary fluorescence units); higher = stronger binding. To be noted: ETS1 concentration 1 nM; RUNX1 concentration 0 nM.

The target in assay [2] is RUNX1 (UniProt Q01196). Kind of assay: RUNX1 binding intensity (PBM fluorescence), RUNX1 alone (arbitrary fluorescence units); higher = stronger binding. To be noted: RUNX1 concentration 2 nM; ETS1 concentration 0 nM. As to the method: (§1)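 Cooperative gcPBM on 36-bp genomic probes with neighbouring ETS1 and RUNX1 sites. Recombinant human RUNX1 (2 nM) was incubated alone or with ETS1 (25 nM) and detected with anti-RUNX1 antibody plus Alexa488 secondary. Values are medians over 4 replicate spots; the RUNX1+ETS1 data were normalised to the RUNX1-only data. The probes sit in constant array flanks that are not printed.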

Assay [3] deals with RUNX1 (UniProt Q01196). Description: RUNX1 binding intensity (PBM fluorescence) in presence of ETS1, normalised to RUNX1-only experiment (arbitrary fluorescence units); higher = stronger binding. To be noted: RUNX1 concentration 2 nM; ETS1 concentration 25 nM. As to the method: as §1
Assay [4] addresses T1, ETS1. Kind of assay: ETS1 binding intensity (PBM fluorescence) in presence of RUNX1, normalised to ETS1-only experiment (arbitrary fluorescence units); higher = stronger binding. To be noted: ETS1 concentration 1 nM; RUNX1 concentration 25 nM.
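For RUNX1 binding intensity (PBM fluorescence) in presence of ETS1, normalised to RUNX1-only experiment in this document: Full-length recombinant human ETS1 or RUNX1 bound to double-stranded 36-bp genomic probes on microarrays, detected by protein-specific primary antibody and Alexa488 secondary, spot fluorescence as median of four replicate spots.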
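For RUNX1 binding intensity (PBM fluorescence), RUNX1 alone in this document: Full-length recombinant human RUNX1 bound to double-stranded 36-bp genomic probes on a high-density microarray, scored as Alexa488 fluorescence per spot via anti-RUNX1 antibody, median of four replicate spots.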

Chain of RUNX1 (Q01196 whole entry): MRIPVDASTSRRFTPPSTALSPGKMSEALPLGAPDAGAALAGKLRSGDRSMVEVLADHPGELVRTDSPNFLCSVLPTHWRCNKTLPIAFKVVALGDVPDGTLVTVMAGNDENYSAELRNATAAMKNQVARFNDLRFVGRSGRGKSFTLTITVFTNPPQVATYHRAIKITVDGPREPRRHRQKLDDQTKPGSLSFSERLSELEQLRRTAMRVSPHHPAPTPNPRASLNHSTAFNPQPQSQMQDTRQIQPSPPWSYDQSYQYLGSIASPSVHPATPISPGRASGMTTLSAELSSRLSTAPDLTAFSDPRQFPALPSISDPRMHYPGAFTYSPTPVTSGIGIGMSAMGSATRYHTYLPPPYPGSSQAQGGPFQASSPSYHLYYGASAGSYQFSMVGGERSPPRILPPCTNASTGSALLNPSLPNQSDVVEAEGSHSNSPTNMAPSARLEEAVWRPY

In assay [1], CGGGAGGGGCAGGAAGCGGACTGCGGTGGGGAAGGG registered an ETS1 binding intensity of 2770. The results for the RUNX1 binding intensity in assay [2] and in assay [3] were 939 and 1470, respectively.

Take TCACATTTTGCCGGATGTGGGTTGAGGGCATGCTGC: the ETS1 binding intensity in assay [1] came to 6680. Further, the RUNX1 binding intensity in assay [2] came to 773; in assay [3], 8730.

Turning to CTCTGGCAGGAAGCTCTGAGGGCTAAACCACAAAAA, the ETS1 binding intensity in assay [1] turned out to be 1110. Further, the results for the RUNX1 binding intensity in assay [2] and in assay [3] were 989 and 1820, respectively.

In turn, TTCAGGAAATGCAAACGGCTGCAGAGACCGCAGAGG had an ETS1 binding intensity in assay [1] of 499. The RUNX1 binding intensity in assay [2] came to 793; in assay [3] it was 1090.

As to ATGAGCTATTTCCTGCCTTGTGGTCAGAGCCAGACT, the ETS1 binding intensity in assay [1] was determined as 1640. In addition, the RUNX1 binding intensity in assay [2] was 1050; in assay [3], 4330.

CCCACTGCGCCAGGATGTGGTCAGGTCGGTGACGTT registered an ETS1 binding intensity in assay [1] of 1560. The results for the RUNX1 binding intensity in assay [2] and in assay [3] were 886 and 3410, respectively.

On to GTAAACTAGCTCTTCCGGTCTGTGGCCCTCACAGGA, for which the ETS1 binding intensity in assay [1] came to 2840. Moreover, the RUNX1 binding intensity in assay [2] turned out to be 824; in assay [3] it was 1500.

In turn, GCAGCTGCAAACAGGAAACCACAGCAGCGTAGCGGA gave an ETS1 binding intensity in assay [1] of 2910. For the same sequence, the values for the RUNX1 binding intensity in assay [2] and in assay [3] were 962 and 1710, respectively.

In turn, CTTAGAGTACCAGGATGTGGTTTGGCCTGGGGGTGG showed an ETS1 binding intensity in assay [1] of 1790. Also, the RUNX1 binding intensity in assay [2] amounted to 1000; in assay [3] it was 1800.

Sequence CCCAGCCCTGCTGCCGGATGTGGTGAGGCCCAGGTG had an ETS1 binding intensity in assay [1] of 5030. In addition, the RUNX1 binding intensity in assay [2] was 768; in assay [3], 5400.

In assay [1], GACATCTTCCGGTTGCTACAGGTTACGGCGGTTGCT came in with an ETS1 binding intensity of 2700. Further, the RUNX1 binding intensity in assay [2] stood at 778; in assay [3], 1640.

Sequence AGGACGGGCGGAAGTGGCTGCGGTGGATGGTGGGAG showed an ETS1 binding intensity in assay [1] of 4180. Besides, the values for the RUNX1 binding intensity in assay [2] and in assay [3] were 797 and 3180, respectively.

On to GCCGGAAGCCACGCAGGGCCACGTCTGCGGTTCTGA, for which the ETS1 binding intensity in assay [1] worked out at 976. For the same sequence, the values for the RUNX1 binding intensity in assay [2] and in assay [3] were 826 and 1220, respectively.

Turning to CCGGTCCGCTCGCCGGAAATGCGGGCTCTCCTGCCG, the ETS1 binding intensity in assay [1] turned out to be 8400. Moreover, the RUNX1 binding intensity in assay [2] was found to be 815; in assay [3] it was 1240.

TGAGCTCAGGCCGGAAGCGGTGGATGATGGCACACA: the ETS1 binding intensity in assay [1] was 9910. The RUNX1 binding intensity turned out to be 716 in assay [2] and 1560 in assay [3].

Turning to AAGTTGATTTCCGGGTAGTCTGTGGTTTCCTAATCA, the ETS1 binding intensity in assay [1] is 1040. The results for the RUNX1 binding intensity in assay [2] and in assay [3] were 1210 and 3880, respectively.

The sequence CTGAGCCGGATGTTACTGGTTAGTGGTTTTCTTTAT yielded an ETS1 binding intensity in assay [1] of 3290. Further, the RUNX1 binding intensity in assay [2] worked out at 917; in assay [3], 1560.

On to TGTATGAAAAAAACAGGAAACCACAGAGAACTGAGG, for which the ETS1 binding intensity in assay [1] was 2210. Also, the RUNX1 binding intensity in assay [2] was found to be 1060; in assay [3], 2060.

In assay [1], ACCGGCCGAGCCAACTTCCGGCCGCAGAGGCTGCCG displayed an ETS1 binding intensity of 5830. The RUNX1 binding intensity in assay [2] turned out to be 756; in assay [3], 1840.

In assay [1], ACGGTGTGTCTCATTTCCTGTGGGTAACAGGCACCA displayed an ETS1 binding intensity of 2120. Moreover, the RUNX1 binding intensity stood at 935 in assay [2] and 1720 in assay [3].

TCGCACCGGAACCCCTTGGCGGATTATGTGGGTTCC: the ETS1 binding intensity in assay [1] is 659. The figures for the RUNX1 binding intensity in assay [2] and in assay [3] were 782 and 862, respectively.

Sequence AGCAGGTATACCACTTCCTGTGGTTATCATTTGAGG came in with an ETS1 binding intensity in assay [1] of 2330. For the same sequence, the RUNX1 binding intensity in assay [2] stood at 966; in assay [3], 6540.

CACTGATTAAGAGGAAGTGTGTGTGGTTATTACCGT had an ETS1 binding intensity in assay [1] of 1980. Further, the RUNX1 binding intensity in assay [2] was 804; in assay [3] it was 1170.

In turn, GGGAACTGGGGAAGGGGATGTGGTAACCAGAACCAC showed an ETS1 binding intensity in assay [1] of 543. Moreover, the RUNX1 binding intensity worked out at 869 in assay [2] and 1050 in assay [3].

In assay [1], CTTTCGGGGGCGGAAGTTGCGGTGCATTGTAGGTTC registered an ETS1 binding intensity of 7760. Further, the RUNX1 binding intensity was 955 in assay [2] and 2800 in assay [3].

Regarding CTTAGCACTTCAGCCGGAAACCACAGCATACATTTC, the ETS1 binding intensity in assay [1] worked out at 3980. Moreover, the RUNX1 binding intensity in assay [2] worked out at 1460; in assay [3] it was 2310.

In assay [1], GGTGCCTGGGGAGGATGTGGGCTGACTGGGAGGGGT showed an ETS1 binding intensity of 870. Besides, the RUNX1 binding intensity was determined as 869 in assay [2] and 974 in assay [3].

In assay [1], GGGGCTCCGCAGGAAGTAGGGCTCCCACAACTTTGC registered an ETS1 binding intensity of 2970. Moreover, the RUNX1 binding intensity was found to be 664 in assay [2] and 1040 in assay [3].

On to GGACAGGAAGTTCCTGCAGCTTCTACCACAAACCTA, for which the ETS1 binding intensity in assay [1] is 2450. Also, the RUNX1 binding intensity in assay [2] was determined as 829; in assay [3], 1420.

Take TTTCTGACACTCTCAGGATGTGGGTTTTCGCACTGT: in assay [1], the ETS1 binding intensity amounted to 1230. For the same sequence, the RUNX1 binding intensity in assay [2] is 797; in assay [3], 1350.

In assay [1], TGGCTGTGAGCTGCAGGATGTGGTCAGGAGAGGAAG gave an ETS1 binding intensity of 2180. Further, the values for the RUNX1 binding intensity in assay [2] and in assay [3] were 804 and 2310, respectively.

Take AATCTGAAACAGGAAATAAGTCTGTGGTTGTGTGTT: in assay [1], the ETS1 binding intensity was 7070. For the same sequence, the RUNX1 binding intensity in assay [2] is 833; in assay [3] it was 1540.

In assay [1], CTCTCACTTCCCGTGTGAGAAAAACCACAGAAAAGC registered an ETS1 binding intensity of 651. Moreover, the RUNX1 binding intensity in assay [2] turned out to be 1890; in assay [3], 4200.

GCACCACCGGAAGTAGGGCTCAACCACCGCTCATTT returned an ETS1 binding intensity in assay [1] of 10300. In addition, the RUNX1 binding intensity in assay [2] turned out to be 1000; in assay [3], 1980.

In the case of GAAAAAAATGAGCTTCCTTTAACCACAACTGTATTA, the ETS1 binding intensity in assay [1] was found to be 508. The figures for the RUNX1 binding intensity in assay [2] and in assay [3] were 1350 and 2340, respectively.

With TCTTCAGGCGTCTTTCCGGTGGTGGTCGTTTTTGCT, the ETS1 binding intensity in assay [1] came to 1530; in assay [4], 1330. The RUNX1 binding intensity came to 905 in assay [2] and 1390 in assay [3].
